# Laboratory results from the supplement of paper PMC8975748.
# ± gives the standard deviation of the averaged measurements.
# Columns and labels:
# [1] = system: Saccharomyces cerevisiae BY4741 SeMeCo community; assay: mean cell size (pixel area) (pixels); higher = larger cells; details: 10 µM; 24 h; SM minimal medium
# In short: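 Harmony analysis of automated confocal images of paraformaldehyde-fixed yeast gave the mean cell pixel area per well. The yeast was a Saccharomyces cerevisiae BY4741 community carrying four plasmids, each with a fluorescent marker and each complementing one auxotrophy, incubated for 24 h in SM medium containing drug at a final 10 µM in 384-well plates. Results are averaged over 3 replicates. Same SeMeCo high-content imaging drug screen: Selleck FDA-approved drugs at 10 µM, 24 h in SM medium, 384-well plates, 3 replicates.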
# [2] = system: Saccharomyces cerevisiae BY4741 SeMeCo community; assay: z-score of prototroph abundance vs DMSO median; higher = larger share of this subpopulation than in DMSO controls; details: 10 µM; 24 h; SM minimal medium; subpopulation (auxotrophy): Prototroph
# In short: (§1)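 A community of Saccharomyces cerevisiae BY4741 was built from four plasmids that each restored one auxotrophy and encoded a distinct fluorescent protein. Pre-grown overnight to OD600 1.0 and diluted to 0.3, it was dispensed at 70 µl into 384-well plates acoustically predosed with library drugs for a final 10 µM, and grown 24 h in minimal SM medium. Cells were then paraformaldehyde-fixed and imaged by automated confocal microscopy. Thresholds and autofluorescence correction came from single-auxotroph fluorescent strains, and each subpopulation's abundance was scored as a z-score relative to the vehicle-well median.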
# [3] = system: Saccharomyces cerevisiae BY4741 SeMeCo community; assay: z-score of subpopulation abundance vs DMSO median, subpopulation auxotrophic for M; higher = larger share of this subpopulation than in DMSO controls; details: 10 µM; 24 h; SM minimal medium; subpopulation (auxotrophy): M
# In short: as §1
# [4] = system: Saccharomyces cerevisiae BY4741 SeMeCo community; assay: z-score of subpopulation abundance vs DMSO median, subpopulation auxotrophic for L; higher = larger share of this subpopulation than in DMSO controls; details: 10 µM; 24 h; SM minimal medium; subpopulation (auxotrophy): L
# In short: as §1
# [5] = system: Saccharomyces cerevisiae BY4741 SeMeCo community; assay: z-score of subpopulation abundance vs DMSO median, subpopulation auxotrophic for U; higher = larger share of this subpopulation than in DMSO controls; details: 10 µM; 24 h; SM minimal medium; subpopulation (auxotrophy): U
# In short: as §1
# [6] = system: Saccharomyces cerevisiae BY4741 SeMeCo community; assay: z-score of subpopulation abundance vs DMSO median, subpopulation auxotrophic for H; higher = larger share of this subpopulation than in DMSO controls; details: 10 µM; 24 h; SM minimal medium; subpopulation (auxotrophy): H
# In short: as §1
# [7] = system: Saccharomyces cerevisiae BY4741 SeMeCo community; assay: z-score of subpopulation abundance vs DMSO median, subpopulation auxotrophic for LU; higher = larger share of this subpopulation than in DMSO controls; details: 10 µM; 24 h; SM minimal medium; subpopulation (auxotrophy): LU
# In short: as §1
# [8] = system: Saccharomyces cerevisiae BY4741 SeMeCo community; assay: z-score of subpopulation abundance vs DMSO median, subpopulation auxotrophic for LM; higher = larger share of this subpopulation than in DMSO controls; details: 10 µM; 24 h; SM minimal medium; subpopulation (auxotrophy): LM
# In short: as §1
# [9] = system: Saccharomyces cerevisiae BY4741 SeMeCo community; assay: z-score of subpopulation abundance vs DMSO median, subpopulation auxotrophic for HM; higher = larger share of this subpopulation than in DMSO controls; details: 10 µM; 24 h; SM minimal medium; subpopulation (auxotrophy): HM
# In short: as §1
# [10] = system: Saccharomyces cerevisiae BY4741 SeMeCo community; assay: z-score of subpopulation abundance vs DMSO median, subpopulation auxotrophic for HU; higher = larger share of this subpopulation than in DMSO controls; details: 10 µM; 24 h; SM minimal medium; subpopulation (auxotrophy): HU
# In short: as §1
# [11] = system: Saccharomyces cerevisiae BY4741 SeMeCo community; assay: z-score of subpopulation abundance vs DMSO median, subpopulation auxotrophic for UM; higher = larger share of this subpopulation than in DMSO controls; details: 10 µM; 24 h; SM minimal medium; subpopulation (auxotrophy): UM
# In short: as §1
# [12] = system: Saccharomyces cerevisiae BY4741 SeMeCo community; assay: z-score of subpopulation abundance vs DMSO median, subpopulation auxotrophic for HL; higher = larger share of this subpopulation than in DMSO controls; details: 10 µM; 24 h; SM minimal medium; subpopulation (auxotrophy): HL
# In short: as §1
# [13] = system: Saccharomyces cerevisiae BY4741 SeMeCo community; assay: z-score of subpopulation abundance vs DMSO median, subpopulation auxotrophic for HLU; higher = larger share of this subpopulation than in DMSO controls; details: 10 µM; 24 h; SM minimal medium; subpopulation (auxotrophy): HLU
# In short: as §1
# [14] = system: Saccharomyces cerevisiae BY4741 SeMeCo community; assay: z-score of subpopulation abundance vs DMSO median, subpopulation auxotrophic for HLM; higher = larger share of this subpopulation than in DMSO controls; details: 10 µM; 24 h; SM minimal medium; subpopulation (auxotrophy): HLM
# In short: as §1
# [15] = system: Saccharomyces cerevisiae BY4741 SeMeCo community; assay: z-score of subpopulation abundance vs DMSO median, subpopulation auxotrophic for HUM; higher = larger share of this subpopulation than in DMSO controls; details: 10 µM; 24 h; SM minimal medium; subpopulation (auxotrophy): HUM
# In short: as §1
# [16] = system: Saccharomyces cerevisiae BY4741 SeMeCo community; assay: z-score of subpopulation abundance vs DMSO median, subpopulation auxotrophic for LUM; higher = larger share of this subpopulation than in DMSO controls; details: 10 µM; 24 h; SM minimal medium; subpopulation (auxotrophy): LUM
# In short: as §1
# [17] = system: Saccharomyces cerevisiae BY4741 SeMeCo community; assay: z-score of subpopulation abundance vs DMSO median, subpopulation auxotrophic for HLUM; higher = larger share of this subpopulation than in DMSO controls; details: 10 µM; 24 h; SM minimal medium; subpopulation (auxotrophy): HLUM
# In short: as §1
SMILES,mean cell size [1],z-score of prototroph abundance [2],z-score of subpopulation abundance [3],z-score of subpopulation abundance [4],z-score of subpopulation abundance [5],z-score of subpopulation abundance [6],z-score of subpopulation abundance [7],z-score of subpopulation abundance [8],z-score of subpopulation abundance [9],z-score of subpopulation abundance [10],z-score of subpopulation abundance [11],z-score of subpopulation abundance [12],z-score of subpopulation abundance [13],z-score of subpopulation abundance [14],z-score of subpopulation abundance [15],z-score of subpopulation abundance [16],z-score of subpopulation abundance [17]
N[C@@H](CCC(=O)O)C(=O)O [(S)-Glutamic acid],12.1 ± 0.22,0.18,-0.4,0.52,0.05,0.17,-0.36,0.15,-0.08,-0.75,-0.63,-0.27,-0.63,0.07,-0.56,-0.99,0.06
CN[C@H](CC(C)C)C(=O)N[C@H]1C(=O)N[C@@H](CC(N)=O)C(=O)N[C@H]2C(=O)N[C@H]3C(=O)N[C@H](C(=O)N[C@H](C(=O)O)c4cc(O)cc(O)c4-c4cc3ccc4O)[C@H](O)c3ccc(c(Cl)c3)Oc3cc2cc(c3O[C@@H]2O[C@H](CO)[C@@H](O)[C@H](O)[C@H]2O[C@H]2C[C@](C)(N)[C@H](O)[C@H](C)O2)Oc2ccc(cc2Cl)[C@H]1O [Vancomycin],12.3 ± 0.13,0.81,-0.82,-0.12,-0.09,-0.2,0.08,-0.43,-0.74,-0.91,-0.16,-0.12,-0.21,-0.2,-0.71,-0.78,-0.03
CC[C@H]1OC(=O)[C@H](C)[C@@H](O[C@H]2C[C@@](C)(OC)[C@@H](O)[C@H](C)O2)[C@H](C)[C@@H](O[C@@H]2O[C@H](C)C[C@H](N(C)C)[C@H]2O)[C@](C)(O)C[C@@H](C)CN[C@H](C)[C@@H](O)[C@]1(C)O [Azathramycin],12.5 ± 0.16,0.12,0,-0.61,0.07,0.33,-0.39,-0.14,0.1,-0.16,0.42,-0.33,-1.12,-0.79,0.01,-0.37,-0.5
CCCOc1ccc2c(c1)CC[C@@H]1[C@@H]2CC[C@]2(C)[C@@H](OC)CC[C@@H]12 [Promestriene],12.5 ± 0.26,-1.13,1.08,0.77,0.31,0.19,0.62,0.33,0.25,0.21,1.71,0.84,0.6,0.48,1.7,1.34,0.24
C[C@@H](O)[C@H]1C(=O)N2C(C(=O)OCOC(=O)C(C)(C)C)=C(SC3CN(C4=NCCS4)C3)[C@H](C)[C@H]12 [Tebipenem Pivoxil],12.4 ± 0.16,0.66,-0.17,0,0.02,,-0.6,0.18,-0.9,-0.03,-0.27,-0.41,-0.99,-0.55,-0.67,0.09,-0.74
CC[C@H]1OC(=O)[C@H](C)[C@@H](O[C@H]2C[C@@](C)(OC)[C@@H](O)[C@H](C)O2)[C@H](C)[C@@H](O[C@@H]2O[C@H](C)C[C@H](N(C)C)[C@H]2O)[C@](C)(O)C[C@@H](C)/C(=N\OCOCCOC)[C@H](C)[C@@H](O)[C@]1(C)O [Roxithromycin],12.4 ± 0.26,-0.63,0.34,-0.94,0.31,,-0.28,0.13,0.24,0.46,0.31,0.42,0,-0.45,1.28,0.55,-0.6
